Measured values published in publication PMC11006913.
Substitutions are numbered along the chain they refer to.

Columns and labels:
Experiment in all cases: PBM; 200 nM protein, PBS
Settings in all cases: dsDNA, one strand shown
[1] = target: NKX2-5 (Homo sapiens, UniProt P52952 125-210, R139K)
[2] = target: HOXA2 (Homo sapiens, UniProt O43364 129-215, R185T)
[3] = target: HOXA2 (Homo sapiens, UniProt O43364 129-215, R185K)
[4] = target: HOXA2 (Homo sapiens, UniProt O43364 129-215, Y150S)
[5] = target: HOXA2 (Homo sapiens, UniProt O43364 129-215)
Sequence of HOXA2 (Homo sapiens, UniProt O43364 129-215) (O43364 129-215): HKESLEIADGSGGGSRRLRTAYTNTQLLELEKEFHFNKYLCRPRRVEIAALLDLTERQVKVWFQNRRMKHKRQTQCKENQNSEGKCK

[6] = target: NKX2-5 (Homo sapiens, UniProt P52952 125-210)
Sequence of NKX2-5 (Homo sapiens, UniProt P52952 125-210) (P52952 125-210): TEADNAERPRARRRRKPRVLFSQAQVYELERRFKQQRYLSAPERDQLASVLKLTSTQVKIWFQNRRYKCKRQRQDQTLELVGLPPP

[7] = target: HOXC10 (Homo sapiens, UniProt Q9NYD6 254-340)
Sequence of HOXC10 (Homo sapiens, UniProt Q9NYD6 254-340) (Q9NYD6 254-340): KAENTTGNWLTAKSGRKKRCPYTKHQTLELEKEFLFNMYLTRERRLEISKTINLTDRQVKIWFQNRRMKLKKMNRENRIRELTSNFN

[8] = target: T1, NKX2-6 (Homo sapiens, UniProt A6NCS4 118-204, R150C)
T1 sequence: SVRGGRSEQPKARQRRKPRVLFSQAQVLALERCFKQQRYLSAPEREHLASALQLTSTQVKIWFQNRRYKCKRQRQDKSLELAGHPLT

[9] = target: HOXD13 (Homo sapiens, UniProt P35453 263-343, T313R)
Sequence of HOXD13 (Homo sapiens, UniProt P35453 263-343, T313R) (P35453 263-343 T313R): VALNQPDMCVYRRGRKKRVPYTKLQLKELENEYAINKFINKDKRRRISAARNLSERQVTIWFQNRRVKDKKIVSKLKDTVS

[10] = target: HOXD13 (Homo sapiens, UniProt P35453 263-343)
Sequence of HOXD13 (Homo sapiens, UniProt P35453 263-343) (P35453 263-343): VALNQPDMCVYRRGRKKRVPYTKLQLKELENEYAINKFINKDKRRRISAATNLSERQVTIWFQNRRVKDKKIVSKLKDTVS

[11] = target: HOXC10 (Homo sapiens, UniProt Q9NYD6 254-340, K271E)
Sequence of HOXC10 (Homo sapiens, UniProt Q9NYD6 254-340, K271E) (Q9NYD6 254-340 K271E): as the sequence (Q9NYD6 254-340) above, with K18E counted along it

[12] = target: HOXD13 (Homo sapiens, UniProt P35453 263-343, T313A)
Sequence of HOXD13 (Homo sapiens, UniProt P35453 263-343, T313A) (P35453 263-343 T313A): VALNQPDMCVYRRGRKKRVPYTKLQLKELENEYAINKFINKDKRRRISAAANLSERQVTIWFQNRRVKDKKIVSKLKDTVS

[13] = target: T2, SIX6 (Homo sapiens, UniProt O95475 114-200, L167I)
T2 sequence: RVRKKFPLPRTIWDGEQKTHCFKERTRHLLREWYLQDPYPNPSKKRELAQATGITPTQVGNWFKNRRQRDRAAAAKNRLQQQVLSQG

[14] = target: T3, SIX6 (Homo sapiens, UniProt O95475 114-200, L143V)
T3 sequence: T2 sequence with L30V, I54L

[15] = target: PRRX1 (Homo sapiens, UniProt P54821 80-166, F113S)
Sequence of PRRX1 (Homo sapiens, UniProt P54821 80-166, F113S) (P54821 80-166 F113S): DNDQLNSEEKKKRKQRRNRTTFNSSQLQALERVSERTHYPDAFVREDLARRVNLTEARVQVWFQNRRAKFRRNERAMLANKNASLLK

[16] = target: T4, SIX6 (Homo sapiens, UniProt O95475 114-200, H141N)
T4 sequence: T2 sequence with H28N, I54L

[17] = target: T5, SIX6 (Homo sapiens, UniProt O95475 114-200, T165P)
T5 sequence: T2 sequence with T52P, I54L

[18] = target: T6, SIX6 (Homo sapiens, UniProt O95475 114-200, L167M)
T6 sequence: T2 sequence with I54M

[19] = target: T7, SIX6 (Homo sapiens, UniProt O95475 114-200, L143M)
T7 sequence: T2 sequence with L30M, I54L

[20] = target: T8, SIX6 (Homo sapiens, UniProt O95475 114-200, L143I)
T8 sequence: T2 sequence with L30I, I54L

[21] = target: T9, SIX6 (Homo sapiens, UniProt O95475 114-200, T165G)
T9 sequence: T2 sequence with T52G, I54L

[22] = target: T10, SIX6 (Homo sapiens, UniProt O95475 114-200, T139Q)
T10 sequence: T2 sequence with T26Q, I54L

[23] = target: T11, SIX6 (Homo sapiens, UniProt O95475 114-200, T165A)
T11 sequence: T2 sequence with T52A, I54L

[24] = target: T12, SIX6 (Homo sapiens, UniProt O95475 114-200, L167V)
T12 sequence: T2 sequence with I54V

[25] = target: T13, SIX6 (Homo sapiens, UniProt O95475 114-200)
T13 sequence: T2 sequence with I54L

[26] = target: T14, SIX6 (Homo sapiens, UniProt O95475 114-200, T165I)
T14 sequence: T2 sequence with T52I, I54L

[27] = target: PRRX1 (Homo sapiens, UniProt P54821 80-166)
Sequence of PRRX1 (Homo sapiens, UniProt P54821 80-166) (P54821 80-166): as the sequence (P54821 80-166 F113S) above, with S34F counted along it

[28] = target: ALX3 (Homo sapiens, UniProt O95076 139-225, N203Q)
Sequence of ALX3 (Homo sapiens, UniProt O95076 139-225, N203Q) (O95076 139-225 N203Q): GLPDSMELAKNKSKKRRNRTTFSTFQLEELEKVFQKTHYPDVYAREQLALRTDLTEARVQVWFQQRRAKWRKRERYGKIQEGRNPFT

[29] = target: ALX3 (Homo sapiens, UniProt O95076 139-225)
Sequence of ALX3 (Homo sapiens, UniProt O95076 139-225) (O95076 139-225): as the sequence (O95076 139-225 N203Q) above, with Q65N counted along it

[30] = target: ALX3 (Homo sapiens, UniProt O95076 139-225, L168Q)
Sequence of ALX3 (Homo sapiens, UniProt O95076 139-225, L168Q) (O95076 139-225 L168Q): as the sequence (O95076 139-225 N203Q) above, with L30Q, Q65N counted along it

[31] = target: ALX3 (Homo sapiens, UniProt O95076 139-225, L168V)
Sequence of ALX3 (Homo sapiens, UniProt O95076 139-225, L168V) (O95076 139-225 L168V): as the sequence (O95076 139-225 N203Q) above, with L30V, Q65N counted along it

[32] = target: ALX3 (Homo sapiens, UniProt O95076 139-225, N203S)
Sequence of ALX3 (Homo sapiens, UniProt O95076 139-225, N203S) (O95076 139-225 N203S): as the sequence (O95076 139-225 N203Q) above, with Q65S counted along it

Sequence of NKX2-5 (Homo sapiens, UniProt P52952 125-210, R139K) (P52952 125-210 R139K): as the sequence (P52952 125-210) above, with R15K counted along it
Sequence of HOXA2 (Homo sapiens, UniProt O43364 129-215, Y150S) (O43364 129-215 Y150S): as the sequence (O43364 129-215) above, with Y22S counted along it
Sequence of HOXA2 (Homo sapiens, UniProt O43364 129-215, R185T) (O43364 129-215 R185T): as the sequence (O43364 129-215) above, with R57T counted along it
Sequence of HOXA2 (Homo sapiens, UniProt O43364 129-215, R185K) (O43364 129-215 R185K): as the sequence (O43364 129-215) above, with R57K counted along it

## CCGAGGTC
[1]
  binding signal: 8.47 upbm affinity estimate (log intensity, higher = more binding, comparable within an allelic series)
[2]
  binding signal: 6.93 upbm affinity estimate (log intensity, higher = more binding, comparable within an allelic series)
[3]
  binding signal: 10.2 upbm affinity estimate (log intensity, higher = more binding, comparable within an allelic series)
[4]
  binding signal: 10.4 upbm affinity estimate (log intensity, higher = more binding, comparable within an allelic series)
[5]
  binding signal: 7.18 upbm affinity estimate (log intensity, higher = more binding, comparable within an allelic series)
[6]
  binding signal: 8.66 upbm affinity estimate (log intensity, higher = more binding, comparable within an allelic series)

## CCCCCCGG
[1]
  binding signal: 8.2 upbm affinity estimate (log intensity, higher = more binding, comparable within an allelic series)
[7]
  binding signal: 9.81 upbm affinity estimate (log intensity, higher = more binding, comparable within an allelic series)
[8]
  binding signal: 8.56 upbm affinity estimate (log intensity, higher = more binding, comparable within an allelic series)
[9]
  binding signal: 8.85 upbm affinity estimate (log intensity, higher = more binding, comparable within an allelic series)
[10]
  binding signal: 8.78 upbm affinity estimate (log intensity, higher = more binding, comparable within an allelic series)
[11]
  binding signal: 9.82 upbm affinity estimate (log intensity, higher = more binding, comparable within an allelic series)
[12]
  binding signal: 8.98 upbm affinity estimate (log intensity, higher = more binding, comparable within an allelic series)
[6]
  binding signal: 8.1 upbm affinity estimate (log intensity, higher = more binding, comparable within an allelic series)

## CGGCGCCG
[1]
  binding signal: 9.06 upbm affinity estimate (log intensity, higher = more binding, comparable within an allelic series)
[13]
  binding signal: 8.88 upbm affinity estimate (log intensity, higher = more binding, comparable within an allelic series)
[14]
  binding signal: 8.75 upbm affinity estimate (log intensity, higher = more binding, comparable within an allelic series)
[15]
  binding signal: 9.2 upbm affinity estimate (log intensity, higher = more binding, comparable within an allelic series)
[16]
  binding signal: 8.89 upbm affinity estimate (log intensity, higher = more binding, comparable within an allelic series)
[17]
  binding signal: 9.09 upbm affinity estimate (log intensity, higher = more binding, comparable within an allelic series)
[18]
  binding signal: 8.86 upbm affinity estimate (log intensity, higher = more binding, comparable within an allelic series)
[19]
  binding signal: 8.74 upbm affinity estimate (log intensity, higher = more binding, comparable within an allelic series)
[20]
  binding signal: 8.87 upbm affinity estimate (log intensity, higher = more binding, comparable within an allelic series)
[21]
  binding signal: 8.96 upbm affinity estimate (log intensity, higher = more binding, comparable within an allelic series)
[22]
  binding signal: 8.91 upbm affinity estimate (log intensity, higher = more binding, comparable within an allelic series)
[23]
  binding signal: 8.83 upbm affinity estimate (log intensity, higher = more binding, comparable within an allelic series)
[24]
  binding signal: 8.85 upbm affinity estimate (log intensity, higher = more binding, comparable within an allelic series)
[25]
  binding signal: 8.9 upbm affinity estimate (log intensity, higher = more binding, comparable within an allelic series)
[26]
  binding signal: 8.84 upbm affinity estimate (log intensity, higher = more binding, comparable within an allelic series)
[27]
  binding signal: 9.48 upbm affinity estimate (log intensity, higher = more binding, comparable within an allelic series)
[6]
  binding signal: 9.14 upbm affinity estimate (log intensity, higher = more binding, comparable within an allelic series)

## CCCCTGCG
[1]
  binding signal: 8.68 upbm affinity estimate (log intensity, higher = more binding, comparable within an allelic series)
[13]
  binding signal: 8.92 upbm affinity estimate (log intensity, higher = more binding, comparable within an allelic series)
[14]
  binding signal: 8.67 upbm affinity estimate (log intensity, higher = more binding, comparable within an allelic series)
[16]
  binding signal: 8.89 upbm affinity estimate (log intensity, higher = more binding, comparable within an allelic series)
[17]
  binding signal: 8.67 upbm affinity estimate (log intensity, higher = more binding, comparable within an allelic series)
[18]
  binding signal: 8.87 upbm affinity estimate (log intensity, higher = more binding, comparable within an allelic series)
[19]
  binding signal: 8.77 upbm affinity estimate (log intensity, higher = more binding, comparable within an allelic series)
[20]
  binding signal: 8.85 upbm affinity estimate (log intensity, higher = more binding, comparable within an allelic series)
[21]
  binding signal: 8.87 upbm affinity estimate (log intensity, higher = more binding, comparable within an allelic series)
[22]
  binding signal: 8.92 upbm affinity estimate (log intensity, higher = more binding, comparable within an allelic series)
[28]
  binding signal: 7.65 upbm affinity estimate (log intensity, higher = more binding, comparable within an allelic series)
[23]
  binding signal: 8.91 upbm affinity estimate (log intensity, higher = more binding, comparable within an allelic series)
[24]
  binding signal: 8.9 upbm affinity estimate (log intensity, higher = more binding, comparable within an allelic series)
[29]
  binding signal: 7.85 upbm affinity estimate (log intensity, higher = more binding, comparable within an allelic series)
[25]
  binding signal: 8.87 upbm affinity estimate (log intensity, higher = more binding, comparable within an allelic series)
[30]
  binding signal: 7.61 upbm affinity estimate (log intensity, higher = more binding, comparable within an allelic series)
[26]
  binding signal: 8.84 upbm affinity estimate (log intensity, higher = more binding, comparable within an allelic series)
[31]
  binding signal: 7.71 upbm affinity estimate (log intensity, higher = more binding, comparable within an allelic series)
[32]
  binding signal: 7.66 upbm affinity estimate (log intensity, higher = more binding, comparable within an allelic series)
[6]
  binding signal: 8.4 upbm affinity estimate (log intensity, higher = more binding, comparable within an allelic series)
